# Screening data (PubChem)
# Many of the other results were omitted from the sample, so hits are more common in it than they were.
# Dicer inh: inhibitors of Dicer pre-microRNA processing, primary screen, biochemical, cat-ELCCA, chemiluminescence. Endoribonuclease Dicer (Homo sapiens), Q9UPY3. cat-ELCCA pre-miR-21 Dicer processing; hits give high values. z-score at 25 µM. hit rate 6% among 47,000. AID 1347074, 2019; in the data active means z-score above about 3, passing the limit was not always enough;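 further: plate controls were vehicle for no effect and no enzyme for full effect; higher signal means more uncleaved substrate so more Dicer inhibition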
# Starred values were filed as active, the others as inactive.
SMILES,Dicer inh
COc1ccc(SCCC(=O)NNS(=O)(=O)c2sc3ccc(Cl)cc3c2C)cc1,-0.16
Cc1ccc(C2Nn3c(C)nnc3SC2C(=O)NCC2CCCO2)cc1 (centres undefined),-0.76
COc1cc(C2c3c(oc4cc(C)c(C)cc4c3=O)C(=O)N2c2ccc(C)cn2)ccc1O (centres undefined),15*
CC1=C(C#N)C(c2ccc3c(c2)CCC(C)(C)O3)C2=C(CCCC2=O)N1 (centres undefined),1.2
Cn1nc(C(C)(C)C)cc1NC(=O)Nc1ccc(OCc2ccccc2)cc1,4.3*
CCCc1n(CC(O)COc2cccc(C)c2)c2ccccc2[n+]1C (centres undefined),-0.27
CSC1=NC(C)(C)Cc2cc3c(cc21)OCCO3,3.3*
Cc1nn(C)c(=O)c2noc(/C=C/c3ccsc3)c12,-1.6
N/C(=N\O)c1cc(C(F)(F)F)cc(C(F)(F)F)c1,-0.11
CCN(CC)c1ccc(-n2cc3c(c2-c2ccc(C)cc2)c(=O)n(C)c(=O)n3C)cc1,1.3
CCC(Oc1ccccc1)C(=O)Nc1nc2c(s1)C(=O)CC(C)(C)C2 (centres undefined),-1.8
Cc1n[nH]c(C)c1Sc1nccc(-c2cccnc2)n1,-1.5
CCOC(=O)c1c(NC(=O)CN(CC)CC)sc2c1CCCC2=O,1.5
CCOC(=O)c1sc2nc(C)cc(C)c2c1N,-1.2
C\C(=N/N=C(\N=C\N(C)C)SCc1ccc(Cl)cc1Cl)c1ccc(C)nc1,-3.7
Fc1ccc(CN2CCN(C3CCCCC3)CC2)cc1,-0.45
FC(F)(F)c1cc(-c2cccnc2)nc2c(-c3ccccc3)cnn12,-0.53
CCOC(=O)c1cc2ccccc2oc1=O,1.2
CCOC(=O)c1cnc2cc(Cl)c(F)cc2c1OCC,1.9
Cc1ccc(-n2nnnc2-c2c[nH]c3cc(Cl)ccc23)cc1,0.32
Cc1ccc(-c2nnc(NCc3ccccc3)c3ccccc23)cc1S(=O)(=O)NCCO,0.06
Nc1cccc(/C=C/c2nc3ccc(N)cc3[nH]2)c1,3.7*
COc1ccc(C(Nc2ccccn2)c2c(O)ccc3ncccc23)cc1 (centres undefined),-0.1
O=C1c2ccccc2C(=O)C1c1ccc2ccccc2n1,0.48
CC(C)c1ccc(CNc2nc3ccccc3n2CCN2CCOCC2)cc1,4.8*
SMILES,Dicer inh
Cc1nc2nc(C(F)(F)F)[nH]n2c(=O)c1CCC(C)C,-2.4
N#Cc1c(OCC(F)(F)F)ccc(S(=O)(=O)Oc2cccc(C(F)(F)F)c2)c1OCC(F)(F)F,0.08
Cc1nc(C)c(-c2csc(Nc3ccc(C(=O)O)c(O)c3)n2)s1,1.3
COC(=O)c1sc2c(c1NC(=O)c1ccccc1)CSc1ccc(Cl)cc1-2,-0.96
C=CCN1C(=O)C(O)(CC(=O)c2ccc(OC)cc2OC)c2cc(Br)ccc21 (centres undefined),-0.27
Cc1nn2c3c(cnc2c1-c1ccc(F)cc1)C(=O)CC(c1ccc(F)cc1)C3 (centres undefined),0.07
COC(=O)c1cc2c(N)c(C(=O)c3cccc(C(F)(F)F)c3)sc2nc1C(OC)OC,-0.51
CCCN1C(=O)C(O)(CC(=O)c2ccc(C)s2)c2ccccc21 (centres undefined),-0.54
COCCCNC(=S)NNC(=O)c1cc(OC)c(OC)c(OC)c1[N+](=O)[O-],-0.08
CSc1nc(-c2ccccc2)nc(Nc2ccc(C(F)(F)F)cc2)c1C#N,-0.46
CC1=C(C(=O)OCC2CCCO2)C(c2cccc(Br)c2)C2=C(CCCC2=O)N1 (centres undefined),1.5
Cn1c2c(c(=O)[nH]c1=O)C(c1ccsc1)C1=C(N2)c2ccccc2C1=O (centres undefined),-2.9
O=c1[nH]c2ccc(OC(F)(F)F)cc2c(O)c1-c1ccccc1,-0.8
c1nc(Nc2ccc3c(c2)OCO3)c2[nH]cnc2n1,-2.2
O=[N+]([O-])c1ccc2c(c1)NC(c1ccc([N+](=O)[O-])s1)N2 (centres undefined),-1.1
CCCc1c(C(=O)OCC)c2cc(NS(C)(=O)=O)ccc2n1S(C)(=O)=O,-0.37
CN(C)N1C(=O)c2cccc3cccc(c23)C1=O,3
CC1=N/C(=C/c2ccc(Cl)c(Cl)c2)C(=O)O1,3.2*
CSC(=Nc1ccc(C(C)C)cc1)NC#N,0.35
Cn1c(-c2ccc(F)cc2)cnc1NCc1ccc(Br)cc1,3.7
N[C@@H](Cc1ccccc1)c1nnc(SCc2ccc(Cl)cc2)o1,-2.3
Cc1ccc(NC(=S)N(C)/N=C/c2ccccn2)cc1Cl,2
CN(C)/C=C\c1ccnc(-c2cc(/C=C\N(C)C)ccn2)c1,2.2
COc1ccc(OCC(O)CNC(=O)Nc2ccc(OCc3ccccc3)cc2)cc1 (centres undefined),-0.86
Cc1ccc(-n2cccc2)c(NC(=O)c2c(-c3c(Cl)cccc3Cl)noc2C)c1,0.7
SMILES,Dicer inh
CCN(CC)c1ccc(/C=C/c2noc(-c3ccccc3O)n2)cc1,0.97
COCc1cc(C)nc2sc(C(=O)OC)c(N)c12,1
CCS(=O)(=O)c1nc2ccccc2n1CCOc1ccc(Cl)cc1,-0.5
CCOc1cc(C(Nc2cc(C)ccn2)c2ccc3cccnc3c2O)ccc1O (centres undefined),14*
Cn1c(COc2ccccc2)n[nH]c1=S,0.41
CSc1nc2ccccc2n1CCOc1ccccc1,-1.9
O=C1N/C(=N/N=C\c2[nH]ncc2Br)SC1c1ccccc1 (centres undefined),3.4*
O=C(/C=C1\OC(=O)c2ccccc21)Oc1cccc(C(F)(F)F)c1,1.5
O=C1c2cccc3c(Sc4ccccc4)ccc(c23)C(=O)N1Cc1ccccc1,5.2*
CN(C)/C=C(\C#N)S(=O)(=O)c1cccs1,-1.8
CCOc1cccc(C2Nc3c(C)cccc3-c3cc(C)nn32)c1O (centres undefined),2.7
CS(=O)(=O)/C(C#N)=C/Nc1cccnc1,-1.4
S=C(NCCc1ccccn1)c1ccccc1,-1.9
CCOC(=O)N1CCC(NC(=O)c2cc(C)cc(C)c2)CC1,-0.17
Cc1c(C)c(C)c(S(=O)(=O)Oc2c(Cl)cccc2Cl)c(C)c1C,6.9*
COc1ccc(-c2cn3ccccc3n2)cc1,5.8*
C=CCNc1nc(CC(=O)OCC)cs1,0.98
Cc1ccnc(NC(c2cccc(F)c2)c2ccc3ccc(C)nc3c2O)c1 (centres undefined),6.1*
C=CCOc1ccc(C2CC(=O)Nc3n[nH]c(-c4ccc(Cl)cc4)c32)cc1OC (centres undefined),-0.73
CCOC(=O)CSc1nc(-c2ccc(F)cc2)cc(C(F)(F)F)c1C#N,3.2*
COC(=O)c1c(C)oc2cc(Br)c(OC(=O)C(C)(C)C)cc12,0.52
COC(=O)c1ccc(-n2nnnc2SCc2ccccn2)cc1,-1.1
COC(=O)c1cc(-c2cccnc2)no1,0.54
COc1ccc(C2c3c(oc4ccccc4c3=O)C(=O)N2c2ccc(C)cn2)cc1OC (centres undefined),1.6
CC1CCCC(N2CCN(Cc3ccc(Cl)cc3)CC2)C1 (centres undefined),0.84
SMILES,Dicer inh
CSC(=NCc1ccco1)Nc1ccc(C)cc1C,4.1*
Cc1csc2ncnc(N3CCC(C(=O)O)CC3)c12,-0.11
CC1CC(C)CN(c2ccc(S(N)(=O)=O)cc2[N+](=O)[O-])C1 (centres undefined),-1.1
CC(=O)c1c(O)ccc2c(C)cc(=O)oc12,-0.17
Cc1cc(=O)[nH]c(SCC(N)=O)n1,4.6*
O=C(O)c1c[nH]c2c(-c3ccccc3)c(C(F)(F)F)sc2c1=O,4.8*
